Assay outcomes: PubChem BioAssay, The Scripps Research Institute Molecular Screening Center
Sampled rows, rich in hits. Any-hit rate of the full collection: about 2.3%.
CHRM1 agonist = agonists of human M1 muscarinic receptor. P11229. CHO-K1 hM1, Fluo-8 calcium fluorescence, agonist mode; 0% DMSO, 100% acetylcholine EC100. activation, % at 3 µM. 360,000 compounds, 0.33% hits;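 active = activation above the run's mean compound activation plus 3 SD, cut at about 16% in these data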;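 also: peak over basal fluorescence ratio within a 140 s kinetic read after compound addition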
Target sequence (P11229 whole entry, looked up): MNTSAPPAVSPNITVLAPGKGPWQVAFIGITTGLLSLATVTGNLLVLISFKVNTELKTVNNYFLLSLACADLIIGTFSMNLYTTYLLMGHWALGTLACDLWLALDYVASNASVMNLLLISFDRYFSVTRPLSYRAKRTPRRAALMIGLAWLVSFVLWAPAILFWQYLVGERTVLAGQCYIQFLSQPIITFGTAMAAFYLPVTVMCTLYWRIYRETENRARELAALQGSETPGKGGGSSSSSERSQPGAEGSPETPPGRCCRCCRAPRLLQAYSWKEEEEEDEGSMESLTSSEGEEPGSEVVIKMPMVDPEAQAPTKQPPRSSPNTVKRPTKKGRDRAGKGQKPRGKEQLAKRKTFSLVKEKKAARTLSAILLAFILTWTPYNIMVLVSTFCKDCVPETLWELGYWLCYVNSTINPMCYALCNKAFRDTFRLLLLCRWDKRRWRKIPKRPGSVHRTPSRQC
CHO-K1 Ca PAM = counter-screen for M1 PAMs: effect in parental CHO-K1 cells | ATP EC20, Fluo-8 calcium fluorescence; 0% at ATP EC20, 100% at ATP max | activation, % at 3 µM | 360,000 compounds, 0.02% hits;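 active = activation above the run cutoff, the mean activation of all test compounds plus 3 SD, cut at about 40% in these data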;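 also: peak over basal fluorescence ratio in a 140 s read after ATP addition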
M1 PAM = human CHRM1 positive allosteric modulation; P11229; CHO-K1 hM1, Fluo-8 calcium fluorescence, ACh EC20; 0% = ACh EC20, 100% = maximal ACh; activation, % at 3 µM; 360,000 compounds, 0.088% hits; AID 588819; in the data active = activation above about 19%, passing the limit was not always enough
M1 antag = antagonists of human M1 muscarinic receptor; P11229; CHO-K1 hM1, Fluo-8 calcium fluorescence, ACh EC80 antagonist; inhibition, % at 3 µM; 360,000 compounds, 1.3% hits;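 active = percent inhibition above its own plate's cutoff, namely the mean of that plate's compound wells plus 3 SD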;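 also: peak over basal fluorescence ratio during 140 s after agonist addition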
CHO-K1 Ca ag = nonselective activator or artifact in parental CHO-K1 cells. Fluo-8 calcium fluorescence; scaled to maximal ATP response, vehicle zero. activation, % at 3 µM. 360,000 compounds, 0.48% hits. AID 602248; in the data active = activation above about 15%;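 also: untransfected CHO-K1 host cells lacking M1 receptor as counterscreen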
CHO-K1 Ca antag = nonselective inhibitor or artifact in parental CHO-K1 cells; ATP-induced calcium, Fluo-8 fluorescence; inhibition, % at 3 µM; 360,000 compounds, 0.6% hits; AID 602250;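 active = inhibition above a per-plate cutoff, the plate's mean sample inhibition plus 3 SD, cut at about 24% in these data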
A number is an active result; i = inactive; nt = no result shown; ! = not active in a repeat.

SMILES	CHRM1 agonist	CHO-K1 Ca PAM	M1 PAM	M1 antag	CHO-K1 Ca ag	CHO-K1 Ca antag
CCc1ccc(OCC(=O)Nc2ccc(-c3cc4ccccc4oc3=O)c(OC)c2)cc1	i	i	i	i	i	26
O=C(COc1ccccc1)NC(=S)N1CCc2ccccc21	i	i	i	i	i	24.2
COc1c(Cl)c(=O)oc2ccc(Cl)cc12	i	i	i	i	i	i
CC1CCCN(S(=O)(=O)c2cc3c4c(c2)C(C)C(=O)N4CCC3)C1 (centres undefined)	i	i	i	i	i	i
COC(=O)C1C2CCC(C2)C1C(=O)OCC(=O)c1ccc(C)cc1 (centres undefined)	i	i	i	i	i	27
O=C(NN=C1CCCCC1)c1ccccc1-n1cccc1	i	i	i	i	i	i
CCOCCOCCC(C(=O)OCC)P(=O)(c1ccccc1)c1ccccc1 (centres undefined)	i	i	i	i	i	i
Cc1cccc(C(=O)NC2CCN(CC(=O)NCc3ccccc3F)CC2)c1	i	i	i	i	i	i
Cn1nc(C(C)(C)C)cc1C(=O)NCc1cc(F)cc2c1OCOC2	i	i	i	41	15	31
NC(C(=O)O)C1ON=C(Cl)C1O (centres undefined)	i	i	i	i	i	i
Cc1c(C(=O)OCC(=O)NCCN2C(=O)CSC2=O)cccc1[N+](=O)[O-]	i	i	i	i	i	30
CCOC(=O)Nc1ccc2c(c1)N(C(=O)OCCN(C)C)c1ccccc1CC2	i	i	i	31!	i	i
CC1Cc2ccccc2N1S(=O)(=O)c1cccc(C(=O)NNC(=O)c2ccccc2F)c1 (centres undefined)	i	i	i	i	i	i
CCC(C(=O)Nc1ccc([N+](=O)[O-])cn1)c1ccccc1 (centres undefined)	i	i	i	i	i	i
CN1CCN(c2ccc(NC(=S)NC(=O)c3cccc4ccccc34)cc2)CC1	i	i	i	45.2	i	i
COc1ccc(/C(C)=N/NC(=O)C(NC(=O)c2ccccc2)c2n[nH]c(=O)c3ccccc23)c(OC)c1 (centres undefined)	i	i	i	i	i	i
O=C(O)c1cncc(C#CCC2CCCCC2)c1	i	i	i	i	i	i
Cc1csc(NC(=O)Cc2ccc(Cl)cc2)n1	i	i	i	i	i	i
N#Cc1cc(NC(=O)c2ccc(Cl)cc2)ccc1Sc1ccccc1	i	i	i	32.4	i	i
CCC(=O)NC(=S)Nc1ccc(S(=O)(=O)NC(C)=O)cc1	i	i	i	i	i	28.9
Cc1nnc2ccc(-c3cccc(NS(=O)(=O)c4ccccc4[N+](=O)[O-])c3)nn12	i	i	i	32	i	i
CC1CC(=O)C2=C(C1)Nc1ncnn1C2c1ccccc1 (centres undefined)	i	i	i	i	i	28
O=C1C2CCCCC2C(=O)N1c1ccc(S(=O)(=O)Nc2ncccn2)cc1 (centres undefined)	i	i	i	i	i	i
Cc1cc(OCC(=O)NCCc2c[nH]c3ccccc23)c2c(C)cc(=O)oc2c1	i	i	i	i	i	i
CCN(CC)CC#CC(C)(C)OC(C)=O	i	i	i	i	i	i
SMILES	CHRM1 agonist	CHO-K1 Ca PAM	M1 PAM	M1 antag	CHO-K1 Ca ag	CHO-K1 Ca antag
O=C(CC[C@H]1O[C@@H](n2cnc3c(NC(=O)c4ccccc4)ncnc32)[C@H](O)[C@@H]1O)NCCc1cc2ccccc2[nH]1	i	i	i	i	i	27
S=c1[nH]nc(-c2ccncc2)n1/N=C/C=C/c1ccccc1	i	i	i	i	i	i
CCCc1nnc(SCC(=O)Nc2cccc(C(F)(F)F)c2)o1	i	i	i	i	i	i
COc1cc(/C=C2\SC(=S)N(NS(=O)(=O)c3ccc(C)cc3)C2=O)ccc1O	i	i	i	i	24	i
Cc1ccc(-n2nc(C)c3c2OC(N)=C(C#N)C3c2ccc(C)o2)cc1 (centres undefined)	i	i	i	i	i	i
O=S(=O)(c1ccc(C2CCCCC2)cc1)N1CCCC1	i	i	i	i	i	i
CCc1cccc2c(/C=N/NC(=O)c3cccc(S(=O)(=O)Nc4ccccc4Cl)c3)c[nH]c12	i	i	i	i	i	i
CCCCn1nnnc1C1(C)CCC(=O)N1Cc1cccnc1 (centres undefined)	nt	i	nt	nt	i	i
O=C(O)Cc1ccc(NC(=O)COc2ccc3ccccc3c2)cc1	i	i	i	i	i	i
C=CCNc1nc(N)c([N+](=O)[O-])c(N2CCCCCC2)n1	i	i	i	i	i	i
CCc1nn(CC(=O)NCCCN2CCc3ccccc3C2)c(=O)c2cc3sccc3n12	i	i	i	44	i	i
CCOc1ccccc1NC(=O)COC(=O)c1c[nH]c2ccccc12	i	i	i	i	i	i
CC(C)c1ccc(CN2CCC2(C)C(=O)Nc2ccc3c(c2)OCO3)cc1 (centres undefined)	i	i	i	i	17	i
Cc1ccnc(NC(=O)C(C)n2cc([N+](=O)[O-])cn2)c1 (centres undefined)	i	i	i	i	i	i
CC(=O)Nc1ccc(NC(=O)Cn2c(=O)n(-c3ccccc3)c(=O)c3oc4ccccc4c32)cc1	i	i	i	i	15.3	i
COc1cc(NC(=O)C2(C)CCCN2C)cc(OC)c1OC (centres undefined)	i	i	i	i	i	28
Cc1nnc(N2CCCC(C(=O)NCc3cccc(F)c3)C2)c2nn(-c3ccccc3)c(C)c12 (centres undefined)	i	i	i	i	i	i
O=[N+]([O-])c1ccc(N/N=C/C=C/c2ccco2)cc1	i	i	i	i	21	i
O=C1/C(=C\c2cc([N+](=O)[O-])ccc2O)SC(=S)N1Cc1ccc(Cl)cc1	23	i	i	36	i	i
C[C@@]12C(=O)Nc3ccc(F)cc3C(=O)N1[C@H]1c3cc(Cl)ccc3OC[C@@H]1[C@@H]2c1ccccc1	i	i	i	i	i	i
CCCN1CCc2c(sc(NC(=O)C3CCN(S(=O)(=O)c4cccs4)CC3)c2C(N)=O)C1	i	i	i	53.4	i	28.8
Nc1nonc1-n1nnc(C(=O)N/N=C/c2cc(Cl)ccc2O)c1CN1CCCCCC1	i	i	i	i	i	i
CC(=O)c1cccc(NS(=O)(=O)c2cc(OCC(N)=O)c(C)cc2Cl)c1	i	i	i	i	i	i
CCCn1cc(S(=O)(=O)c2ccccc2)c(=O)c2cc(F)c(N3CCN(C)CC3)cc21	i	i	i	i	i	i
COc1ccc2c(c1)C=C([C@@H]1C[C@H]3CN(c4ccccc4)C(=O)[C@]34CCCN14)CO2	i	i	i	57.6	i	i
CCOCCCNc1nc2c(c(=O)[nH]c(=O)n2C)n1CCCc1ccccc1	i	i	i	i	i	25.6
O=C(COc1ccc(Cl)cc1Cl)NC(=S)Nc1ccc(CN2CCOCC2)cc1	i	i	i	37	i	i
O=C(Nc1ccnn1C1CCN(CCCC2CCCC2)CC1)c1ccccc1Cl	i	i	i	39.8	i	i
CCOC(=O)C1CCN(c2ncnc3nc[nH]c23)CC1	i	i	i	i	i	i
CCN(CC)CCCNC(=O)CNC(=O)c1nn(-c2ccc(OC)cc2)c(=O)c2ccccc12	i	i	i	45	i	i
